Source: the supplement of paper PMC11001985
Values without a mark were called inactive.

What follows are targets tested with C#CCNC(=O)CCSSCCC(=O)NCCc1ccc(C=O)c(C=O)c1 (assay: lysine labeling ratio R10:1 (500 µM / 50 µM probe), SILAC-ABPP in living cells; higher = lower intrinsic lysine reactivity toward the probe, active = 2 or less). Details: HeLa; probe concentrations 500 vs 50 µM.
Procedure, shortened: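 With forward and reverse label swaps, light and heavy SILAC HeLa cells, alive and in PBS at room temperature, were exposed to either 500 µM or 50 µM of an alkyne-tagged lysine probe bearing a disulfide link. After mixing, lysates were clicked to biotin-azide, cut with trypsin, pulled down on neutravidin, freed with DTT, alkylated and analysed on a TIMS-TOF Pro by LC-MS/MS. The per-lysine value R is the median over forward and reverse replicates of the filtered median high-probe/low-probe MS1 peptide ratio. It is capped at 20.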

UniProt P17844, sequence (P17844 whole entry): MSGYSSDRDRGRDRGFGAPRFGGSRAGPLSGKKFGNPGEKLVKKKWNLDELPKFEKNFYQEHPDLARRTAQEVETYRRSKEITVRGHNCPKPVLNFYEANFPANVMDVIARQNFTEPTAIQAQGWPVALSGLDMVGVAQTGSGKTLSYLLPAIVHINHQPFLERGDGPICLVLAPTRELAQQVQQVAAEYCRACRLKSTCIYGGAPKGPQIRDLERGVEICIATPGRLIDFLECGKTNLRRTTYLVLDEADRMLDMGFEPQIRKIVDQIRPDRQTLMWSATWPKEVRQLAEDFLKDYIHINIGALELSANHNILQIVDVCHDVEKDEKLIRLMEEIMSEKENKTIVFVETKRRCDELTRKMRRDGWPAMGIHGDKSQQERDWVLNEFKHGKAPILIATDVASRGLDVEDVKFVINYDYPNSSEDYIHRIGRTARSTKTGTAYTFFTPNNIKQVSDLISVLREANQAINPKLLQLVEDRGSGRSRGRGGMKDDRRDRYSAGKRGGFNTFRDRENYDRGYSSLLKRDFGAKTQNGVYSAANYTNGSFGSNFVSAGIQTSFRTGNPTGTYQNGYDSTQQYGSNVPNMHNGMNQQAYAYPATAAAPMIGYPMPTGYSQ
UniProt Q86XX4, sequence (Q86XX4 whole entry): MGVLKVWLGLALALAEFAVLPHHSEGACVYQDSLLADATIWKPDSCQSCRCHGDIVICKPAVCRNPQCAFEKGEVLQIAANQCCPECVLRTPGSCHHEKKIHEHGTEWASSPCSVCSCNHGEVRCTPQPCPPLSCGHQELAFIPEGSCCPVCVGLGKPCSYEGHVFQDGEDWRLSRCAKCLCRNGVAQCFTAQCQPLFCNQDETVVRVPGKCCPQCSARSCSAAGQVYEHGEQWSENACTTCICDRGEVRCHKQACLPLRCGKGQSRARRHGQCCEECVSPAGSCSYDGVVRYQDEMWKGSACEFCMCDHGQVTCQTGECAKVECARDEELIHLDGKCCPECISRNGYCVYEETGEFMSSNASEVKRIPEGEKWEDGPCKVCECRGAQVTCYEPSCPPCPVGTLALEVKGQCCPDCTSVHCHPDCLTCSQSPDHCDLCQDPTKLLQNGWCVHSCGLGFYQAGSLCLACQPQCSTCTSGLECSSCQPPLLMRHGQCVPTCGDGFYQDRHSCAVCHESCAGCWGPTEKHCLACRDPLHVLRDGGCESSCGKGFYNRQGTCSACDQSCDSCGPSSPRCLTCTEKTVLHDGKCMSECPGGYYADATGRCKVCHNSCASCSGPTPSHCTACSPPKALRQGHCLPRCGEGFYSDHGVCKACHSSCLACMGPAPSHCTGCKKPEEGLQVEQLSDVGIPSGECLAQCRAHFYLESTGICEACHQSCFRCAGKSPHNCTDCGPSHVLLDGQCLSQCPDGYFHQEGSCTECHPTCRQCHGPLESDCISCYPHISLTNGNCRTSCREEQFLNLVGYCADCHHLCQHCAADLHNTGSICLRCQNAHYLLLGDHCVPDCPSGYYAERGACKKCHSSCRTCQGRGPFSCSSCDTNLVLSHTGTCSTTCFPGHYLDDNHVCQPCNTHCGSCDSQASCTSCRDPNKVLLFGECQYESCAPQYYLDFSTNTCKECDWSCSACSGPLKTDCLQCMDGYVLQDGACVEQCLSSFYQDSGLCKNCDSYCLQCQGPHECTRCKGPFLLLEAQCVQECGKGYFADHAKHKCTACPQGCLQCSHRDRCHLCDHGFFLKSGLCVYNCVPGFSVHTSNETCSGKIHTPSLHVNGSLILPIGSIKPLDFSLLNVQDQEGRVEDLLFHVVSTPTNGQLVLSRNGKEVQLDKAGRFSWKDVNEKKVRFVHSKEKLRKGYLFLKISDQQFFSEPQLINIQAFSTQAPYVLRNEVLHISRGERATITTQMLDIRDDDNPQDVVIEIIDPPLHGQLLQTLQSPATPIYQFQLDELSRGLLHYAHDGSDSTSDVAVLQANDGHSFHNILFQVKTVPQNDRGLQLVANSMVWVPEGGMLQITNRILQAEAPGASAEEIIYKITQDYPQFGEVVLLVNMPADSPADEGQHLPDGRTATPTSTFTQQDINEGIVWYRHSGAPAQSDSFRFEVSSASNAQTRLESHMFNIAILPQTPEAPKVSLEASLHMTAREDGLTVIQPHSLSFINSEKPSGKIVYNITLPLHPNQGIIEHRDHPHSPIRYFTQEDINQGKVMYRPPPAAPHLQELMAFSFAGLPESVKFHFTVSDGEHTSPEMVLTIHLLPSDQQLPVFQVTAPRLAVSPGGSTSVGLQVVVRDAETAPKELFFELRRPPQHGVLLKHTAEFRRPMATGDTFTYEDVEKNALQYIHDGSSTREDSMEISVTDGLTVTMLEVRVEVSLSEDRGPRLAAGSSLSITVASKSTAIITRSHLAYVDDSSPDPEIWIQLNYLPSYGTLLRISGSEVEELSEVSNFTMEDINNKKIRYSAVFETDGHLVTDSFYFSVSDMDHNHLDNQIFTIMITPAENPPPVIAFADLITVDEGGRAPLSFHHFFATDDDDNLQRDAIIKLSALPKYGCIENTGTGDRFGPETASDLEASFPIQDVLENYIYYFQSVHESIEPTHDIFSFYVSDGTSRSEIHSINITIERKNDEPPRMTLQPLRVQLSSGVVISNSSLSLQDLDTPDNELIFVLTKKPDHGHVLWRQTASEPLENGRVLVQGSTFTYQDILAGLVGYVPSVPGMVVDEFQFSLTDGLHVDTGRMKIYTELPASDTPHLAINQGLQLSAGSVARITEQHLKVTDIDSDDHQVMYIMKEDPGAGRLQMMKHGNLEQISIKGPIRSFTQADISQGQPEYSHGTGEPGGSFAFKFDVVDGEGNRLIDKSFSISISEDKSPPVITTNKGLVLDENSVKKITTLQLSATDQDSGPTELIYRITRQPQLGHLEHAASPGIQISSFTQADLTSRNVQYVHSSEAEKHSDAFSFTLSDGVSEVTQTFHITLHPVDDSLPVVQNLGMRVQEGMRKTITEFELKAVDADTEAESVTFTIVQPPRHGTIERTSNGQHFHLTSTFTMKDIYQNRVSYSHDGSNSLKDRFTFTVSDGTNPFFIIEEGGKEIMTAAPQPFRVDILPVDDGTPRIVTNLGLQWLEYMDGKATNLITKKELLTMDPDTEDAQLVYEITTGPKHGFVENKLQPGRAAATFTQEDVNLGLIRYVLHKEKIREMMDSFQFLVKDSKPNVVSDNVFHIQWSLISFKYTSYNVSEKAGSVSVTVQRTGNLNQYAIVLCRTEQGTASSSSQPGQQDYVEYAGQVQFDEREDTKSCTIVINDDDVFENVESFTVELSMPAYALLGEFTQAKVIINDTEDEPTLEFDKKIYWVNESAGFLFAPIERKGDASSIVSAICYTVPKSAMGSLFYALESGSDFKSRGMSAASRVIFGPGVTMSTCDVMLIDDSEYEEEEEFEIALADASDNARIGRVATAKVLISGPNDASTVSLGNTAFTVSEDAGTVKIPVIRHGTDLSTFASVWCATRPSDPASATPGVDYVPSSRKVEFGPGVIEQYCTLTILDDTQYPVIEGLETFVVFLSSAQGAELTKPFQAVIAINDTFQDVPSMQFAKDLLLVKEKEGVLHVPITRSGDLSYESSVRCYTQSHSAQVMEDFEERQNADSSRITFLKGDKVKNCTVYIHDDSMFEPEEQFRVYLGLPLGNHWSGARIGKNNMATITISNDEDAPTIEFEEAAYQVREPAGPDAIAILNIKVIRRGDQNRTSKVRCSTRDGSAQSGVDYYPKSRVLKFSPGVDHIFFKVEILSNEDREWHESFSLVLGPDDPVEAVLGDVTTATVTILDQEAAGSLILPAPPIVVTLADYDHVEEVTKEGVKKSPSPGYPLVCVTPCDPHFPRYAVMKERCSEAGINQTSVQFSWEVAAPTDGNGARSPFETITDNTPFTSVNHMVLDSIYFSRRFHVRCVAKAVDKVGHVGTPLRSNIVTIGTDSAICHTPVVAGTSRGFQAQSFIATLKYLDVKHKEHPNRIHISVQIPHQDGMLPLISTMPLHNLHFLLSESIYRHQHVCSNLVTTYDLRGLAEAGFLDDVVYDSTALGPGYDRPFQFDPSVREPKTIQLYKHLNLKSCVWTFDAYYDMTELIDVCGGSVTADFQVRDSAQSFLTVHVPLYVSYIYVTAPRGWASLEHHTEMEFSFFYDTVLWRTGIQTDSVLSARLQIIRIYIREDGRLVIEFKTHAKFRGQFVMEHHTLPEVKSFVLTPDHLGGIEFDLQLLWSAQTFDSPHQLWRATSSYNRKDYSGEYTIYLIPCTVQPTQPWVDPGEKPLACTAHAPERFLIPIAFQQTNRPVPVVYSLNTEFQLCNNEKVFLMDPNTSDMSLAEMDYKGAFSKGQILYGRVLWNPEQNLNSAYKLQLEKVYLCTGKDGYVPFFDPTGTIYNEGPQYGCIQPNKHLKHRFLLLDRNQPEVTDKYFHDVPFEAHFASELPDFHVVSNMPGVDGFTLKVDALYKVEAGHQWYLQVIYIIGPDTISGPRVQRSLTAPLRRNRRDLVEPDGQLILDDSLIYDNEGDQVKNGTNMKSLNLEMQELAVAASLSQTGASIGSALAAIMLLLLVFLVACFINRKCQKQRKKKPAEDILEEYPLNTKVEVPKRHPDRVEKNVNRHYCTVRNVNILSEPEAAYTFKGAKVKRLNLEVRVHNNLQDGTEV
UniProt P08727, sequence (P08727 whole entry): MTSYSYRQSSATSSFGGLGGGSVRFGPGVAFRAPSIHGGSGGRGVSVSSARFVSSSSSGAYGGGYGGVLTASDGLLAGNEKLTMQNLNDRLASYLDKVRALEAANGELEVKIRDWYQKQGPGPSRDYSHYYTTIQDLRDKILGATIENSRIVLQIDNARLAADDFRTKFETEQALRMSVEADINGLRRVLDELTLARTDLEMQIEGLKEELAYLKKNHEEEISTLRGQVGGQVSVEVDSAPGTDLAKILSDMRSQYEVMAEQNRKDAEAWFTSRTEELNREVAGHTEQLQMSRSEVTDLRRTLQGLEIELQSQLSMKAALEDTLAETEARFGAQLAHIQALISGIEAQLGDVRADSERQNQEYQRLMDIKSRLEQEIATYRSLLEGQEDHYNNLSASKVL
UniProt P61769, sequence (P61769 whole entry): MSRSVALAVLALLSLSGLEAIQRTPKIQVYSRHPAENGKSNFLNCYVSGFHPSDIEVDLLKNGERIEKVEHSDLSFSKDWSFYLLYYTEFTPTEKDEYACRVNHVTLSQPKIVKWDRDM

| Target | lysine labeling ratio R10:1 |
| --- | --- |
| UniProt P63000 (lysine site: K153) | 2.29 |
| UniProt P08727 (lysine site: K140) | 2.21 |
| FRAS1 (lysine site: K2521) (UniProt Q86XX4) | 2.03 |
| GPC1 (lysine site: K42) (UniProt P35052) | 2.38 |
| NUMA1 (lysine site: K1667) (UniProt Q14980) | 0.807 (active) |
| HGS (lysine site: K551) (UniProt O14964) | 0.818 (active) |
| UniProt Q9NY47 (lysine site: K270) | 2.85 |
| ADGRG2 (lysine site: K592) (UniProt Q8IZP9) | 2.37 |
| CDCP1 (lysine site: K413) (UniProt Q9H5V8) | 1.38 (active) |
| UniProt P62280 (lysine site: K32) | 4.32 |
| LMO7 (lysine site: K794) (UniProt Q8WWI1) | 2.02 |
| PLOD3 (lysine site: K89) (UniProt O60568) | 5.28 |
| PTPRS (lysine site: K379) (UniProt Q13332) | 2.21 |
| FRAS1 (lysine site: K1164) (UniProt Q86XX4) | 1.34 (active) |
| TF (lysine site: K135) (UniProt P02787) | 1.26 (active) |
| ACTN4 (lysine site: K592) (UniProt O43707) | 6.67 |
| TLN1 (lysine site: K1332) (UniProt Q9Y490) | 5.83 |
| F11R (lysine site: K63) (UniProt Q9Y624) | 2.75 |
| MYH9 (lysine site: K1246) (UniProt P35579) | 0.944 (active) |
| UniProt Q6NZI2 (lysine site: K258) | 9.27 |

| Target | lysine labeling ratio R10:1 |
| --- | --- |
| HBA1 (lysine site: K17) (UniProt P69905) | 3.74 |
| RAB2A (lysine site: K131) (UniProt P61019) | 1.7 (active) |
| ACTN4 (lysine site: K760) (UniProt O43707) | 4.05 |
| CD63 (lysine site: K162) (UniProt P08962) | 4.92 |
| SYNE2 (lysine site: K1618) (UniProt Q8WXH0) | 1.41 (active) |
| ALDOA (lysine site: K330) (UniProt P04075) | 2.76 |
| SPTAN1 (lysine site: K1750) (UniProt Q13813) | 2.19 |
| PTPRJ (lysine site: K876) (UniProt Q12913) | 3.12 |
| B2M (lysine site: K114) (UniProt P61769) | 15.6 |
| IARS (lysine site: K132) (UniProt P41252) | 1.68 (active) |
| HNRNPU (lysine site: K186) (UniProt Q00839) | 4.06 |
| UniProt P08727 (lysine site: K118) | 3.16 |
| DDX5 (lysine site: K375) (UniProt P17844) | 2.45 |
| L1CAM (lysine site: K144) (UniProt P32004) | 1.09 (active) |
| DDX5 (lysine site: K391) (UniProt P17844) | 10.4 |
| IGF1R (lysine site: K713) (UniProt P08069) | 2.62 |
| CCT6A (lysine site: K251) (UniProt P40227) | 1.04 (active) |
| UniProt Q99623 (lysine site: K262) | 3.03 |
| DDR1 (lysine site: K30) (UniProt Q08345) | 1.33 (active) |
| CTTN (lysine site: K235) (UniProt Q14247) | 1.56 (active) |
